Screening data deposited in PubChem BioAssay by National Center for Advancing Translational Sciences (NCATS).
Tau fibril FP: qHTS for Inhibitors of Tau Fibril Formation, Fluorescence Polarization; Potency, µM (titrated, usually from 57.7 µM), for the others: top-dose activity, negative = inhibition, most hits filed as inhibitors; 0.39% of 280,000 active; K18 P301L tau heparin fibrillization, Alexa594 FP, 6 h; active = well fitted curve in the direction sought with a large enough effect; inconclusive = small, poorly fitted or top-dose-only effect, or another doubt; inactive = no such curve, though single readings can be large; an effect the other way counts as inactive or inconclusive; also: nearly all actives have a fitted effect of over 55% in size
Target sequence (P10636 561-689 P618L limits assumed): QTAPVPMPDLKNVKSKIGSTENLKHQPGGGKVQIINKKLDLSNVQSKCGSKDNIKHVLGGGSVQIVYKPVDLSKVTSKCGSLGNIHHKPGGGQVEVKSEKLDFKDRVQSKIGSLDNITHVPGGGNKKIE
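Human K18 P301L fragment (15 uM unlabeled plus 0.24 uM Alexa 594-labeled) in 100 mM sodium acetate pH 7 with compound, aggregation induced by 20 uM heparin for 6 hr at 37 C. ThT (30 uM) added for 1 hr, then Alexa 594 FP read.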
HPGD inh: qHTS Assay for Inhibitors of HPGD (15-Hydroxyprostaglandin Dehydrogenase). 15-hydroxyprostaglandin dehydrogenase [NAD(+)] (Homo sapiens), P15428. purified HPGD, NADH fluorescence kinetic, PGE2 substrate. Potency, µM, inactives show top-dose activity change, negative = inhibition, most hits filed as inhibitors. 4.3% of 150,000 active
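NADH formation kinetics: reaction with 30 uM PGE2 and 1 mM NAD+ (final), 20 nM enzyme, Tris-HCl pH 8 with Tween 20, after 15 min compound preincubation at room temperature. Fluorescence change, last versus first of five reads.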
JMJD2E inh: qHTS Assay for Inhibitors of Human Jumonji Domain Containing 2E (JMJD2E); Lysine-specific demethylase 4E (Homo sapiens), B2RXH2; JMJD2E catalytic domain, FDH-coupled NADH fluorescence (FDH is formaldehyde dehydrogenase); Potency, µM (doses to about 57.1 µM), for the others: at the top dose activity change, negative = inhibition, hits mostly inhibitors; 1.6% of 230,000 active;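 also: 0% = wells with enzyme and -100% = buffer wells without enzyme; nearly all actives have a fitted effect of over 50% in size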
Target sequence (B2RXH2 1-337 limits assumed): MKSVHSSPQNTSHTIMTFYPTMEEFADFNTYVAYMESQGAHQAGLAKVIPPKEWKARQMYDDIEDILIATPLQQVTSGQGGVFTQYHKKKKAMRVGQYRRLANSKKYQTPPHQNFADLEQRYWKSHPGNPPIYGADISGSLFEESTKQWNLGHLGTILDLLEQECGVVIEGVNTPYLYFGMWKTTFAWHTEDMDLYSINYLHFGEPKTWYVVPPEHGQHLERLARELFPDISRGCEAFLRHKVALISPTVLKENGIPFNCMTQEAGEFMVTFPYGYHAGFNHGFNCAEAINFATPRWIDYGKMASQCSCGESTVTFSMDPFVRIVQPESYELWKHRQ
Tau fluor cs: Counterscreen qHTS for Inhibitors of Tau Fibril Formation, Fluorescence Polarization. tau K18 P301L Alexa594 fluorescence, heparin fibrillization. Potency, µM (titrated, usually from 57.7 µM), inactives show top-dose activity change, negative = decrease. 0.93% of 280,000 active. AID 1463, 2008; active = well fitted curve in the direction sought with a large enough effect; inconclusive = small, poorly fitted or top-dose-only effect, or another doubt; inactive = no such curve, though single readings can be large; an effect the other way counts as inactive or inconclusive; also: nearly all actives have a fitted effect of over 55% in size
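Human tau K18 P301L (15 uM unlabeled, 0.24 uM Alexa 594-labeled) in 100 mM sodium acetate pH 7 with 20 uM heparin, 6 hr at 37 C. ThT 30 uM added, 1 hr ambient; Alexa 594 FP and total fluorescence read at 555/632 nm.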
Tau ThT inhib: qHTS for Inhibitors of Tau Fibril Formation, Thioflavin T Binding; recombinant tau K18 P301L, heparin-induced fibrillization, ThT fluorescence; Potency, µM (series often up to 57.4 µM), without a hit: top-dose activity, negative = inhibition, most hits filed as inhibitors; 2.1% of 270,000 active; AID 1460, 2008; active = well fitted curve in the direction sought with a large enough effect; inconclusive = small, poorly fitted or top-dose-only effect, or another doubt; inactive = no such curve, though single readings can be large; an effect the other way counts as inactive or inconclusive; also: nearly all actives have a fitted effect of over 55% in size
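ThT emission at 510 nm, taken 1 hr after adding 30 uM dye, quantifies aggregates formed when 20 uM heparin acts on human tau K18 P301L for 6 hr at 37 C.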
ALDH1A1 block: qHTS Assay for Inhibitors of Aldehyde Dehydrogenase 1 (ALDH1A1). AID 1030, 2008. Aldehyde dehydrogenase 1A1 (Homo sapiens), P00352. 7.3% of 220,000 active. Potency, µM (series often up to 75.3 µM), without a hit: top-dose activity, negative = inhibition, usual class: inhibitors. Purified ALDH1A1, NADH fluorescence, propionaldehyde substrate;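 also: plate controls were no enzyme wells and a reference inhibitor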
* hit, by the source's call; ? = inconclusive; . = not tested or not shown; [ ] = dose if it differs, or a comment. A selection: hits, their analogues and other compounds. The true share with any hit is near 9.9%. Unless noted, calls follow the shape of the dose curve; as a rule, active = well fitted inhibition curve with a large enough effect (not every such curve was filed as active); inconclusive = small, poorly fitted or top-dose-only effect, or another doubt; inactive = no such curve, though single readings can be large or run the other way. Unless noted, % is scaled to controls: 0 for no effect and ±100 for the full control effect; potency is read from the fitted curve at half-maximal effect.

SMILES	Tau fibril FP	HPGD inh	JMJD2E inh	Tau fluor cs	Tau ThT inhib	ALDH1A1 block
CC(C)OC(=O)CSc1nc2ccccc2s1	-6%	16µM*	4%	-6%	-1%	11µM*
O=C(O)CC1(CC(=O)Nc2ccc3ccccc3c2)CCCCC1	3%	4µM*	1%	-13%	-16%	?
Cc1nn(C)c2nc(NNC(=O)Nc3cc(Cl)nc(Cl)c3)cc(C(C)C)c12	-4%	-9%	.	?	-20%	4%
Cc1ccc(C(=O)N/C(=C/c2ccc(F)cc2)C(=O)NCc2ccncc2)cc1	2%	1%	11%	-5%	-1%	5%
Cn1c(=O)[nH]c(=O)c2c1nc(Br)n2CCSc1nnnn1-c1ccccc1	-8%	-7%	-6%	-11%	-10%	-3%
CCOC(=O)C1=C(C)n2c(s/c(=C/c3cccc([N+](=O)[O-])c3)c2=O)=NC1c1ccc(O)c(OC)c1 (stereo not given)	-6%	-18%	6%	?	14µM*	?
COc1ccccc1N(CC(=O)Nc1cc(C)on1)S(=O)(=O)c1ccc(Cl)cc1	5%	14µM*	0%	-21%	-20%	1%
Cc1ccc(S(=O)(=O)Nc2ccc(-c3cn4ccc(C)cc4n3)cc2)cc1	8%	.	?	?	?	-3%
CCOC(=O)C1CCN(Cc2ccc(OC)cc2OC)CC1	-2%	-6%	-1%	8%	5%	?
CCOC(=O)C1CCN(C(=O)COc2ccc(S(=O)(=O)N3CCCC3)cc2C)CC1	6%	.	-3%	-4%	-6%	18µM*
Cc1cc(C)n(-c2nc3cc(Cl)c(Cl)cc3nc2Nc2ccc(F)cc2C)n1	-2%	.	.	-1%	-3%	.
COCCNC(=O)C(=O)NCC1OCCCN1S(=O)(=O)c1cccs1 (stereo not given)	-12%	-9%	8%	-7%	4%	18µM*
O=C(c1cc(F)ccc1F)C1CCCN(C(=O)c2ccc(F)cc2Cl)C1 (stereo not given)	1%	.	-10%	-6%	0%	?
Cc1nn(-c2ccccc2)c(C)c1/C=N/n1c(-c2ccc(C(C)(C)C)cc2)n[nH]c1=S	-1%	?	2%	-28%	?	-8%
CCOC(=O)NC(O)C(=O)c1ccc(F)cc1 (stereo not given)	8%	.	8%	-6%	-6%	22µM*
CCc1cc2c(NC(C(=O)O)C(C)C)ncnc2s1 (stereo not given)	4%	-6%	-8%	7%	0%	16µM*
O=C(c1ccco1)N(Cc1ccc([N+](=O)[O-])cc1)c1ccc(Br)cc1	4%	-9%	-1%	-23%	-11%	?
Cc1ccc(Nc2c([N+](=O)[O-])c(=O)n(C)c3ccccc23)cc1C	2%	-11%	6%	-17%	?	8.9µM*
CCOC(=O)c1c(C)n(C)c2ccc(OC)c(NC(=O)CN3CCN(C(=O)c4ccco4)CC3)c12	4%	-10%	-13%	0%	-10%	7.9µM*
Cc1ccc2c(=O)c(C(=O)c3ccc(F)cc3)cn(CC(=O)NCc3ccccc3Cl)c2n1	-7%	.	.	0%	1%	.
O=C(CCCCCNC(=O)c1ccccc1)C[N+](=O)[O-]	-4%	.	-3%	1%	-7%	2.2µM*
C=CC1=C(C)C2=NC1=CC1=NC(=CC3=NC(=CC4=NC(=C2)C(C)=C4CCC(=O)O)C(CCC(=O)O)=C3C)C(C=C)=C1C.[Zn]	20µM*	?	?	14µM*[quencher]	6.3µM*	?
O=C(CN1CCOCC1)Nc1nc2ccc(Br)cc2s1	?	-22%	-12%	-17%	-16%	13µM*
O=C1/C(=C\c2cccs2)N=C(c2cccs2)N1Nc1ccccc1	-18%	-28%	-3%	?	10µM*	14µM*
